Laboratory results: PubChem BioAssay AID1751 (National Center for Advancing Translational Sciences (NCATS), 2009)
Several values for one entry are separate records, joined by “and”; a condition that tells them apart may be missing. Identical values can stand only once. Results filed as inconclusive are left out. Activity calls are given as the source filed them. Calls follow the shape of the dose curve; as a rule, active = well fitted activation curve with a large enough effect; inconclusive = small, poorly fitted or top-dose-only effect; inactive = no such curve, though single readings can be large or run the other way.

Each molecule was assayed against Pyruvate kinase PKM (Homo sapiens) (UniProt P14618) (assay: Confirmation Concentration-Response Assay for Activators of Human Muscle isoform 2 Pyruvate Kinase). Conditions: purified hPK-M2, Kinase-Glo ATP luminescence, 1 h; series mostly up to 57.5 µM.
Sequence of Pyruvate kinase PKM (Homo sapiens) (P14618 whole entry, looked up, canonical isoform): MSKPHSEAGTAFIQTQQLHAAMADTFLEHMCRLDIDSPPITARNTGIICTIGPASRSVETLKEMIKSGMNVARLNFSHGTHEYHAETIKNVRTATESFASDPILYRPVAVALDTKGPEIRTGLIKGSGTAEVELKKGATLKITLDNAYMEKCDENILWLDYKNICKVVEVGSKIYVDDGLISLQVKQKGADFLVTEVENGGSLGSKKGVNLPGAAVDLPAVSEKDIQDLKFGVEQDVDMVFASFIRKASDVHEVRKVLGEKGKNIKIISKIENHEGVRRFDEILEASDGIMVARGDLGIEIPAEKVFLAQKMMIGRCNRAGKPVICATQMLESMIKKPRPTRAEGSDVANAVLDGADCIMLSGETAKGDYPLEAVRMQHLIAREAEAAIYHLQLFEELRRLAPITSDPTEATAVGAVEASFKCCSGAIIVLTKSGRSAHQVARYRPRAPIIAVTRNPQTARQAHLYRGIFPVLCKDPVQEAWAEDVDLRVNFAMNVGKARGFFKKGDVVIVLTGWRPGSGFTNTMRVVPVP
Text: NIH Chemical Genomics Center [NCGC] Matthew G. Vander Heiden, M.D., Ph.D. [Harvard Medical School, 77 Avenue Louis Pasteur, Boston, MA 02115] MLPCN Grant: 1 R03 MH085679-01 NCGC Assay Overview: Human pyruvate kinase muscle 2 (hPK-M2) enzyme was supplied as a highly purified (>95% pure) preparation from Harvard Medical School and assayed for its ability to generate ATP from ADP using phosphoenolpyruvate (PEP) as a substrate. ATP generation was detected in a coupled reaction by luciferase-mediated luminescence, an ATP-dependent process. Pyruvate kinase substrates, PEP and ADP, were present in the assay at Km and approximately 10-fold below Km respectively. The enzyme was assayed at an intermediate level of activity to screen for both inhibitors and activators.
NCGC Assay Protocol Summary: Three uL of substrate mix (at r.t.) in assay buffer (50 mM Imidazole pH7.2, 50 mM KCl, 7 mM MgCl2, 0.01% Tween 20, 0.05% BSA) was dispensed into white solid bottom 1,536 well microtiter plates so that the final concentrations of substrates in the assay were 0.1 mM ADP and 0.5 mM PEP. 23 nL of compound were delivered by a pin tool and 1 uL of enzyme mix (final concentration of 0.1 nM) in assay buffer (4 degree Celsius) was added. Plates were incubated at room temperature for 1 hour. Two uL of detection mix (Kinase-Glo, Promega; at 4 degree Celsius protected from light) was added and luminescence read by a ViewLux (Perkin Elmer) at 1 second exposure/plate. Data were normalized to the uninhibited (column 3) and AC100 inhibition (no enzyme in column 2). To monitor activation, the first column contained a titration of the activator, NCGC00031955-03 (16-point 1:2 dilutions in duplicate starting at 57 uM) and the first 16 rows of column 4 contained 57 uM of NCGC00031955-03.
With `N#Cc1cc(-c2ccccc2)cnc1Sc1ccccc1` the Potency was “inactive”. In the case of `CN1CCOc2ccc(S(=O)(=O)N3CCN(S(=O)(=O)c4c(F)cccc4F)CC3)cc21`, the Potency is reported as 2010 nM (active). In the case of `COc1ccc(S(=O)(=O)N2CCN(S(=O)(=O)c3c(F)cccc3F)CC2)cc1`, the Potency is reported as 56.6 nM (active). For `CCN1CCc2c(sc(NC(=S)NC(=O)c3ccccc3)c2C#N)C1`, the Potency was “inactive”. With `O=S(=O)(c1c(F)cccc1F)N1CCN(S(=O)(=O)c2c(F)cccc2F)CC1` the Potency was 50.5 nM (active). `COc1cc2c(s1)c1cnn(Cc3ccccc3F)c(=O)c1n2C` was tested, and the Potency was 40.1 nM (active). With `Cc1ccc(NS(=O)(=O)c2ccc3c(c2)CCC(=O)N3)cc1C` the Potency was 163 nM (active). With `O=S(=O)(NC1CCC(NS(=O)(=O)c2c(F)cccc2F)CC1)c1ccc2c(c1)OCCO2` (stereo not given) the Potency was 1.27 µM (active) and 22.5 µM (active). In the case of `O=S(=O)(c1ccc2c(c1)OCCO2)N1CCN(S(=O)(=O)c2ccc(F)cc2F)CC1`, the Potency is reported as 63.5 nM (active). For `O=C1CN(S(=O)(=O)c2c(F)cccc2F)CCN1S(=O)(=O)c1ccc2c(c1)OCCO2`, the Potency was 89.7 nM (active). In the case of `O=S(=O)(c1c(F)cccc1F)C1CCN(S(=O)(=O)c2ccc3c(c2)OCCO3)CC1`, the Potency is reported as 201 nM (active). In the case of `O=S(=O)(NCCCNS(=O)(=O)c1c(F)cccc1F)c1ccc2c(c1)OCCO2`, the Potency is reported as 2840 nM (active). In the case of `Cc1ccc(-c2nnc3ccc(SC(C)C(=O)O)nn23)cc1` (stereo not given), the Potency is reported as “inactive”. `Cn1c2cc(B(O)O)sc2c2cnn(Cc3ccccc3F)c(=O)c21` was tested, and the Potency was 6350 nM (active). In the case of `COc1cccc(S(=O)(=O)N2CCN(S(=O)(=O)c3ccc4c(c3)OCCO4)CC2)c1`, the Potency is reported as 63.5 nM (active). In the case of `O=S(=O)(c1ccc2c(c1)OCCO2)N1CCN(S(=O)(=O)c2c(F)ccc(O)c2F)CC1`, the Potency is reported as 31.8 nM (active). `CC(=O)Nc1cc2c(s1)c1cnn(Cc3ccccc3F)c(=O)c1n2C` was tested, and the Potency was 17900 nM (active). With `CCc1cc2c(s1)c1cnn(Cc3ccccc3F)c(=O)c1n2C` the Potency was 63.5 nM (active). For `Cc1cc2c(s1)c1cnn(Cc3ccc(C(F)(F)F)cc3F)c(=O)c1n2C`, the Potency was 16000 nM (active). In the case of `O=S(=O)(NC1CCN(S(=O)(=O)c2ccc3c(c2)OCCO3)CC1)c1c(F)cccc1F`, the Potency is reported as 2530 nM (active). With `O=S(=O)(NC1CCN(S(=O)(=O)c2c(F)cccc2F)CC1)c1ccc2c(c1)OCCO2` the Potency was 3570 nM (active). In the case of `O=S(=O)(c1ccc2c(c1)OCCO2)N1CCCN(S(=O)(=O)c2c(F)cccc2F)CC1`, the Potency is reported as 566 nM (active). `C[C@H]1CN(S(=O)(=O)c2c(F)cccc2F)CCN1S(=O)(=O)c1ccc2c(c1)OCCO2` was tested, and the Potency was 3570 nM (active). With `O=C(/C=C/c1cccc(Cl)c1)c1nc2ccccc2[nH]1` the Potency was “inactive”. In the case of `O=S(=O)(c1ccc(Cl)cc1)N1CCN(S(=O)(=O)c2ccc3c(c2)OCCO3)CC1`, the Potency is reported as 56.6 nM (active). In the case of `O=S(=O)(c1ccc2c(c1)OCCO2)N1CCN(S(=O)(=O)c2ccccc2F)CC1`, the Potency is reported as 56.6 nM (active). With `C[C@@H]1CN(S(=O)(=O)c2c(F)cccc2F)CCN1S(=O)(=O)c1ccc2c(c1)OCCO2` the Potency was 1790 nM (active). With `COc1ccc2c(c1)CCc1c(C(=O)NC3CCCCC3)noc1-2` the Potency was “inactive”. `O=S(=O)(NCCCCCNS(=O)(=O)c1c(F)cccc1F)c1ccc2c(c1)OCCO2` was tested, and the Potency was 2010 nM (active). In the case of `C[C@H]1CN(S(=O)(=O)c2ccc3c(c2)OCCO3)CCN1S(=O)(=O)c1c(F)cccc1F`, the Potency is reported as 8970 nM (active). In the case of `COc1ccc(Cn2ncc3c4sc(C)cc4n(C)c3c2=O)cc1`, the Potency is reported as 20.1 nM (active). In the case of `CSc1cc2c(s1)c1cnn(Cc3ccccc3F)c(=O)c1n2C`, the Potency is reported as 14.2 nM (active). `Cc1cc2c(s1)c1cnn(Cc3ccc(C(F)(F)F)cc3)c(=O)c1n2C` was tested, and the Potency was 318 nM (active). In the case of `CCn1c2cc(C)sc2c2cnn(Cc3ccccc3F)c(=O)c21`, the Potency is reported as 4010 nM (active). In the case of `Cc1cc2c(s1)c1cnn(Cc3cccc(F)c3)c(=O)c1n2C`, the Potency is reported as 101 nM (active). In the case of `S=C1NC(c2ccccc2)N2C(=S)NC(c3ccccc3)N12` (stereo not given), the Potency is reported as “inactive”. `O=S(=O)(c1ccc2c(c1)OCCO2)N1CCN(S(=O)(=O)c2cccc[n+]2[O-])CC1` was tested, and the Potency was 8970 nM (active). `O=S(=O)(c1ccc2c(c1)OCCO2)C1CCN(S(=O)(=O)c2c(F)cccc2F)CC1` was tested, and the Potency was 713 nM (active). For `O=S(=O)(/N=C(/Sc1ccccc1)c1ccccc1)c1ccccc1`, the Potency was “inactive”. `O=S(=O)(c1ccc2c(c1)OCCO2)N1CCN(S(=O)(=O)c2ccccn2)CC1` was tested, and the Potency was 505 nM (active).
